Values joined by “and” are separate entries in the source; they are usually repeats but may differ in a detail not shown here. Equal values may be shown once. Records with an inconclusive call do not appear. Where a structure was tested more than once in an assay, its records may differ in their call. Active and inactive are the calls of the source. Rule for the calls, unless noted: active = hit-call score of the fitted dose curve at least 0.9, where 1 is the maximum; inactive = score below 0.9.
How the values were obtained:
[1] = BSK_3C_uPAR: BioMAP Diversity Plus: 3C Assay for Urokinase-type plasminogen activator receptor (uPAR) Biomarker Activity (AID 2282998); details: BioMAP 3C HUVEC, uPAR biomarker ELISA; actives raise or lower the signal
Procedure, shortened: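 Dose primary human umbilical vein endothelial cells, incubate 24 h, measure cell-surface uPAR by ELISA, then fit the signal in both directions against the DMSO negative control.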

[2] = BSK_3C_VCAM1: BioMAP Diversity Plus: 3C Assay for Vascular cell adhesion molecule 1 (VCAM1) Biomarker Activity (AID 2282999); details: BioMAP 3C HUVEC, VCAM1 ELISA, cytokine-stimulated; actives raise or lower the signal
Procedure, shortened: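 Human umbilical vein endothelial cells were dosed with compound for 24 h, after which cell-surface VCAM-1 was quantified by ELISA. Bidirectional curve fitting used DMSO as negative control and activity baseline.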

[3] = BSK_4H_Eotaxin3: BioMAP Diversity Plus: 4H Assay for Eotaxin 3 Biomarker Activity (AID 2283000); details: primary human endothelial cells (HUVEC); actives raise or lower the signal
Procedure, shortened: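 ELISA quantitation of CCL26 (Eotaxin-3) protein from chemically dosed human vascular endothelial cells at 24 h; increases and decreases both scored relative to DMSO-treated baseline.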

[4] = BSK_3C_Proliferation: Cell Proliferation Assessment in the BioMAP Diversity Plus: 3C Assay (AID 2283006); details: primary human endothelial cells (HUVEC);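 for AC50: potency may reflect either rise or fall in cell number versus DMSO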
Procedure, shortened: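 Proliferation of human vascular endothelial primary cells after 48 h dosing, quantified as SRB-stained protein at 560 nm relative to DMSO.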

[5] = read-out: Monocyte Chemoattractant Protein-1 (MCP1), CCL2 (gene 6347); assay: BSK_4H_MCP1: BioMAP Diversity Plus: 4H Assay for Monocyte Chemoattractant Protein-1 (MCP1) Biomarker Activity (AID 2283018); details: primary human endothelial cells (HUVEC); actives raise or lower the signal
Procedure, shortened: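 Readout: MCP-1 ELISA on compound-treated HUVEC, sampled 24 h post-dosing. Baseline and negative control DMSO; bidirectional fit. Overt toxicity checked alongside by sulforhodamine B protein staining at time of biomarker measurement.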

[6] = read-out: Monokine induced gamma interferon (MIG), CXCL9 (gene 4283); assay: BSK_3C_MIG: BioMAP Diversity Plus: 3C Assay for Monokine induced gamma interferon (MIG) Biomarker Activity (AID 2283021); details: primary human endothelial cells (HUVEC); actives raise or lower the signal;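 for AC50: MIG protein level measured by immunoassay in the treated endothelial cultures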
Procedure, shortened: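 After 24 h of treatment, human umbilical vein endothelial cultures (3C system) had their MIG biomarker level determined by ELISA, with DMSO serving as negative control.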

[7] = BSK_3C_SRB: Viability Assessment in the BioMAP Diversity Plus: 3C Assay (AID 2283023); details: primary human endothelial cells (HUVEC);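 note: fitted both ways against DMSO so a hit may be signal rise or drop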
Procedure, shortened: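 Overt cytotoxicity is gauged in parallel confluent HUVEC cultures by SRB total-protein staining at the time of biomarker measurement, 24 h after dosing. Gain or loss of signal is fitted versus DMSO.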

[8] = BSK_BE3C_SRB: Viability Assessment in the BioMAP Diversity Plus: BE3C Assay (AID 2283028); details: primary human bronchial epithelial cells;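 for AC50: fitted both ways so AC50 may mark signal gain or loss versus DMSO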
Procedure, shortened: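 SRB total-protein staining (0.1%, after TCA fixation) of chemically dosed human bronchial epithelial primary cells at 24 h; DMSO serves as the negative control for bidirectional curve fitting.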

[9] = read-out: Monokine induced gamma interferon (MIG), CXCL9 (gene 4283); assay: BSK_BE3C_MIG: BioMAP Diversity Plus: BE3C Assay for Monokine induced gamma interferon (MIG) Biomarker Activity (AID 2283035); details: primary human bronchial epithelial cells; actives raise or lower the signal
Procedure, shortened: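 ELISA read-out of MIG in human lung bronchial epithelial primary cultures, 24 h post-dosing. Bidirectional curve fit vs DMSO baseline.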

[10] = read-out: Urokinase-type plasminogen activator receptor (uPAR), PLAUR (gene 5329); assay: BSK_BE3C_uPAR: BioMAP Diversity Plus: BE3C Assay for Urokinase-type plasminogen activator receptor (uPAR) Biomarker Activity (AID 2283039); details: primary human bronchial epithelial cells; actives raise or lower the signal
Procedure, shortened: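 A uPAR ELISA serves as the readout, taken 24 h after treating primary human bronchial epithelial cells. Responses in either direction are fitted against DMSO, which defines baseline activity.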

[11] = read-out: Tissue plasminogen activator (tPA), PLAT (gene 5327); assay: BSK_BE3C_tPA: BioMAP Diversity Plus: BE3C Assay for Tissue plasminogen activator (tPA) Biomarker Activity (AID 2283041); details: primary human bronchial epithelial cells; actives raise or lower the signal
Procedure, shortened: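 Bidirectional curve fitting relative to DMSO defined activity, with tPA detected by ELISA in chemically treated human bronchial epithelial primary cells at 24 hours.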

[12] = read-out: Interleukin-8 (IL8), CXCL8 (gene 3576); assay: BSK_CASM3C_IL8: BioMAP Diversity Plus: CASM3C Assay for Interleukin-8 (IL8) Biomarker Activity (AID 2283042); details: primary human coronary artery smooth muscle cells; actives raise or lower the signal;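 note: IL-8 protein level quantified by ELISA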
[13] = read-out: Human Leukocyte Antigen - DR isotype (HLADR), HLA-DRA (gene 3122); assay: BSK_CASM3C_HLADR: BioMAP Diversity Plus: CASM3C Assay for Human Leukocyte Antigen - DR isotype (HLADR) Biomarker Activity (AID 2283043); details: primary human coronary artery smooth muscle cells; actives raise or lower the signal;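 note: cell-surface HLA-DR protein level quantified by ELISA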
CD69, CD69 (gene 969) = assay: BSK_SAg_CD69: BioMAP Diversity Plus: SAg Assay for CD69 Biomarker Activity (AID 2283089); details: primary human HUVEC with PBMC; actives raise or lower the signal;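 for AC50: cell surface CD69 protein quantified by ELISA with fluorescence detection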
Procedure, shortened: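 ELISA, fluorescence read-out: CD69 on human umbilical vein endothelial cell + PBMC co-culture, 24 h post-dosing. Gain or loss of signal fitted bidirectionally against DMSO baseline.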

[14] = biological target: Retinoic acid receptor alpha (Homo sapiens) (UniProt P10276); assay: ATG_DR5_RAR_CIS: Attagene CIS-FACTORIAL HepG2 Assay for human Retinoic Acid Receptor Alpha (RARE), DR5 submotif (AID 2282934); details: HepG2 Attagene cis-factorial RARE DR5 reporter, mRNA; actives raise or lower the signal;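 for AC50: reporter responds to endogenous RAR alpha beta and gamma in HepG2 not RARA alone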
Procedure, shortened: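 Endpoint fitted in both directions relative to DMSO as negative control. It reflects DR5 cis-element reporter mRNA induction in transiently transfected HepG2 cells, measured 24 h after dosing through RT-PCR and fluorescent capillary electrophoresis.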

[15] = biological target: Hepatocyte nuclear factor 6 (Homo sapiens) (UniProt Q9UBC0); assay: ATG_HNF6_CIS: Attagene CIS-FACTORIAL HepG2 Assay for human Hepatocyte Nuclear Factor 6 (HNF6) (AID 2282952); details: HepG2 Attagene cis-factorial HNF6 reporter transcription; actives raise or lower the signal
Procedure, shortened: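 Cells are HepG2 carrying transiently transfected cis-promoter reporter units. Treatment lasts 24 h, after which reporter transcripts are reverse-transcribed, amplified, FAM-labelled and sized by capillary electrophoresis. DMSO serves as baseline.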

[16] = ATG_RORE_CIS: Attagene CIS-FACTORIAL HepG2 Assay for human RAR-related Orphan Receptor Element (RORE) (AID 2282959); details: HepG2 Attagene cis-factorial RORE reporter, mRNA; actives raise or lower the signal
Procedure, shortened: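 Multiplexed reporter assay measuring mRNA induction from a cis promoter element in transiently transfected HepG2 cells after 24 h treatment. Detection via RT-PCR and capillary electrophoresis fluorescence; DMSO serves as baseline.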

[17] = biological target: Glucocorticoid receptor (Homo sapiens) (UniProt P04150); assay: ATG_GR_TRANS: Attagene TRANS-FACTORIAL HepG2 Assay for human Glucocorticoid Receptor (GR) (AID 2282978; active = hit-call score of the fitted dose curve at least 0.9, where 1 is the maximum;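 note: activators score as hits since higher reporter transcript over DMSO is fitted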); details: HepG2 Attagene TRANS GR reporter, mRNA transcription
Procedure, shortened: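 Multiplexed TRANS reporter system, HepG2; 24 h exposure; RNA → oligo(dT) RT → reporter-specific PCR → 6-FAM primer extension → HpaI cut → CE fluorescence. Gain-of-signal vs DMSO.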

[18] = biological target: Nuclear respiratory factor 1 (Homo sapiens) (UniProt Q16656); assay: ATG_NRF1_CIS: Attagene CIS-FACTORIAL HepG2 Assay for human Nuclear Respiratory Factor 1 (NRF1) Orphan Gene (AID 2282987); details: HepG2 NRF1 cis-element reporter, Attagene multiplex; actives raise or lower the signal
Procedure, shortened: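 Human hepatoma HepG2 cells carrying transfected promoter-regulated reporter units were incubated with test chemicals for 24 h. Reporter transcripts were measured by RT-PCR plus capillary electrophoresis, and endpoints derived by bidirectional fitting with DMSO as baseline.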

[19] = biological target: Cellular tumor antigen p53 (Homo sapiens) (UniProt P04637); assay: ATG_p53_CIS: Attagene CIS-FACTORIAL HepG2 Assay for human p53 Transcription Factor (AID 2282994); details: HepG2 p53 cis-element reporter, Attagene mRNA; actives raise or lower the signal
Procedure, shortened: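 Multiplexed reporter mRNA assay in human HepG2 liver cells; cis-regulated units report endogenous factor activity. Values come from bidirectional curve fitting against DMSO negative control after 24 h treatment.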

Measured: AC50

Chain of Cellular tumor antigen p53 (Homo sapiens) (P04637 whole entry, looked up): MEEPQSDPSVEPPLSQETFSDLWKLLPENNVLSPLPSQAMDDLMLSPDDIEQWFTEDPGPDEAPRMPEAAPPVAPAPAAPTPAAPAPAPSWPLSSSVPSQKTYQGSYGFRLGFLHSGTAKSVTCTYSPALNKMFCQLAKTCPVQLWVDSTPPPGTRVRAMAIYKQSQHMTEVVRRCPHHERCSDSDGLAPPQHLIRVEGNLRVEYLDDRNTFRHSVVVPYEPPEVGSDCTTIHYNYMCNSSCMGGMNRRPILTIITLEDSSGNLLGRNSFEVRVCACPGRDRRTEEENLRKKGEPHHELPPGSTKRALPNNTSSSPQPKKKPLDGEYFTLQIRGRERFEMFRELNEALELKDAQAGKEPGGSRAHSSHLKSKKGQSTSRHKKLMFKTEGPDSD
Chain of Retinoic acid receptor alpha (Homo sapiens) (P10276 whole entry, looked up): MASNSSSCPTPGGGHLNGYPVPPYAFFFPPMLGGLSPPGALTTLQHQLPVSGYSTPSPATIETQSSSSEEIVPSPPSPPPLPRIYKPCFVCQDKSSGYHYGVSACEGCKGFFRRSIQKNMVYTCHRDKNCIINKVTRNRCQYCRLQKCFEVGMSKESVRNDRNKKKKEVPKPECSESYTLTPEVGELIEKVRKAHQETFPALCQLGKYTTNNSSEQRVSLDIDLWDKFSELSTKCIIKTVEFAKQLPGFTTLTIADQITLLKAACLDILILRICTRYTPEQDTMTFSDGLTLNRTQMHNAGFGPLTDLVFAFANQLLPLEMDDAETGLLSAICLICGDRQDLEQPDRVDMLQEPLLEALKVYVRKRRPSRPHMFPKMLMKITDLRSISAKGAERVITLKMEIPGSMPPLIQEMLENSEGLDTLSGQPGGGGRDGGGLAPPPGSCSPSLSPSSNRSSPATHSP
Chain of Nuclear respiratory factor 1 (Homo sapiens) (Q16656 whole entry, looked up): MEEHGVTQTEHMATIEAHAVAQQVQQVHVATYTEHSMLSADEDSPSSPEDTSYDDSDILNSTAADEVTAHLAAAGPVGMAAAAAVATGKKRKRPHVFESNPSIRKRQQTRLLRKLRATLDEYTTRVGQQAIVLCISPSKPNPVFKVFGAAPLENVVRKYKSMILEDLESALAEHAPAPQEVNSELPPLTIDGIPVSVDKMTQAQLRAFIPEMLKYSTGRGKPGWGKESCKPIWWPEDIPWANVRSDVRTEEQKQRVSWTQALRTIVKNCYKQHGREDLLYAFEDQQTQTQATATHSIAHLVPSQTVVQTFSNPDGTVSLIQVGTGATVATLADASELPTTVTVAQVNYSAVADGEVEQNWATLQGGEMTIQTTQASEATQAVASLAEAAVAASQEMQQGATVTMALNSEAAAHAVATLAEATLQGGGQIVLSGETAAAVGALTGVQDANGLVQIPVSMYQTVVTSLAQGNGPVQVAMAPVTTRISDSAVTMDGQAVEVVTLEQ
Chain of Hepatocyte nuclear factor 6 (Homo sapiens) (Q9UBC0 whole entry, looked up): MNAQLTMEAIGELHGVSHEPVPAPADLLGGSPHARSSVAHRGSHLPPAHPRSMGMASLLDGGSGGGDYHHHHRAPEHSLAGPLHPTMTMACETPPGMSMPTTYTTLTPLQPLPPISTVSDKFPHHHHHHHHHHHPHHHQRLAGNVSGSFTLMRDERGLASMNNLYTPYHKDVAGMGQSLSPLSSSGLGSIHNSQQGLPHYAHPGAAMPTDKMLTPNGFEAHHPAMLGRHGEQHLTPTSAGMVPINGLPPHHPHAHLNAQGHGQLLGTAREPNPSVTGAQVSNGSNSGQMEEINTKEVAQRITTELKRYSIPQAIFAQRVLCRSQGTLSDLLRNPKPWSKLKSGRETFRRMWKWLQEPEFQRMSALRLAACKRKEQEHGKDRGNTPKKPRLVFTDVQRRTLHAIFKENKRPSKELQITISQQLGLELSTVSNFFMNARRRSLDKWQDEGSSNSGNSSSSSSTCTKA
Chain of Glucocorticoid receptor (Homo sapiens) (P04150 whole entry, looked up): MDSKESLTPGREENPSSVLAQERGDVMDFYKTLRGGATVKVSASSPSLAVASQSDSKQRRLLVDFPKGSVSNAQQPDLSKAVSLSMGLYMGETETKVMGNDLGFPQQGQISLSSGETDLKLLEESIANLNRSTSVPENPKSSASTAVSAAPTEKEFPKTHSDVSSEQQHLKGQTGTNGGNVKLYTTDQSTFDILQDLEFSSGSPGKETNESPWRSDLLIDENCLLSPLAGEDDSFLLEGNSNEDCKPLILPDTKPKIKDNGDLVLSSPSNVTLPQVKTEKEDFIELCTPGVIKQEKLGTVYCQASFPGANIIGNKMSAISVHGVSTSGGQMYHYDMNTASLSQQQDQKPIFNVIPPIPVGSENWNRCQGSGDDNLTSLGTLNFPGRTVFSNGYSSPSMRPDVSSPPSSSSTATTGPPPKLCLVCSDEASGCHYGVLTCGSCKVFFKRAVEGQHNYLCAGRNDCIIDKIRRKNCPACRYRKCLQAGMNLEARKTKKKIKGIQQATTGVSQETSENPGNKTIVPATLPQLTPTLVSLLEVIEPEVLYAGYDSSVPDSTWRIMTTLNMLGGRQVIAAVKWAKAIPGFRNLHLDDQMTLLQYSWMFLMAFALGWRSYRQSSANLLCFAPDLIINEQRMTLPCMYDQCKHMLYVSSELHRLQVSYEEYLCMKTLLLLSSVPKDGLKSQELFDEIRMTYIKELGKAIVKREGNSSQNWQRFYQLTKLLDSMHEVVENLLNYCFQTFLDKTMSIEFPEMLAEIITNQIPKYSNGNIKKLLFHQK

OC(C(F)(F)F)(C(F)(F)F)C(O)(C(F)(F)F)C(F)(F)F
inactive: [12]
active: [1] 13.8 µM and 10.7 µM | [2] 38.6 µM and 42.1 µM | [3] 22.3 µM and 27.4 µM | [4] 22.1 µM and 21.6 µM | [5] 21.5 µM and 10.1 µM | [6] 43.7 µM and 50.9 µM | [7] 30 µM and 27.7 µM | [8] 48 µM and 48.9 µM | [9] 54.8 µM and 54.6 µM | [10] 14.4 µM and 13.8 µM | [11] 17 µM and 16 µM | [13] 18.7 µM and 7.57 µM | CD69, CD69 (gene 969) 18.5 µM and 17.7 µM

COC(=O)/C=C\C(=O)OC
active: [15] 128 µM | [13] 5.11 µM
inactive: [14] | [16] | [17] | [18] | [19] | [1] | [2] | [3] | [4] | [5] | [6] | [7] | [8] | [9] | [10] | [11] | [12] | CD69, CD69 (gene 969)

C=CN1CCCCCC1=O
inactive: [15] | [16] | [18] | [19]

COc1cc(CNC(=O)CCCC/C=C/C(C)C)ccc1O
inactive: [1] | [2] | [3] | [5] | [6] | [7] | [8] | [9] | [10] | [11] | [12] | CD69, CD69 (gene 969)
active: [4] 8.93 µM and 9.17 µM | [13] 16.8 µM and 5.89 µM | CD69, CD69 (gene 969) 27.1 µM

CCCCC(CC)COC(=O)C=Cc1ccc(OC)cc1 (stereo not drawn)
inactive: [2] | [6] | [8] | [9] | [10] | [11] | [12]
active: [1] 35.3 µM and 26.2 µM | [3] 24.2 µM and 18.9 µM | [4] 32.7 µM and 27.1 µM | [5] 20 µM and 27.4 µM | [7] 31.8 µM and 31.4 µM | [13] 13.9 µM and 7.28 µM | CD69, CD69 (gene 969) 26.3 µM and 18.6 µM

c1ccc2c(c1)Oc1ccccc1S2
inactive: [15] | [17] | [18] | [19]

COc1ccccc1Oc1c(NS(=O)(=O)c2ccc(C(C)(C)C)cc2)nc(-c2ncccn2)nc1OCCO
inactive: [1] | [2] | [5] | [6] | [7] | [8] | [9] | [10] | [11] | [12] | [13] | CD69, CD69 (gene 969)
active: [3] 7.97 µM and 11.3 µM | [4] 28.2 µM and 13.9 µM

[O-][n+]1ccc(Cl)cc1
inactive: [14] | [16] | [17] | [18] | [19]

Cc1cc(O)cc(C)c1Cl
active: [14] 79.6 µM
inactive: [15] | [16] | [17] | [18]

C1CN(CCOCCN2CCOCC2)CCO1
inactive: [1] | [2] | [3] | [4] | [5] | [6] | [7] | [8] | [9] | [10] | [11] | [12] | [13] | CD69, CD69 (gene 969)

CCC(C)=NO
inactive: [14] | [15] | [16] | [17] | [19] | [1] | [2] | [3] | [4] | [5] | [6] | [7] | [8] | [9] | [10] | [11] | [12] | [13] | CD69, CD69 (gene 969)
